“And” between values parts separate entries of the source, which are not always exact repeats. Identical values can stand only once. The source made the active and inactive calls. How the source made its calls: active means hit-call score of the fitted dose curve at least 0.9, where 1 is the maximum; inactive means score below 0.9.

Read-out in this test: Plasminogen Activator Inhibitor-1 (PAI1), SERPINE1 (gene 5054)
In words: BSK_BF4T_PAI1: BioMAP Diversity Plus: BF4T Assay for Plasminogen Activator Inhibitor-1 (PAI1) Biomarker Activity (AID 2284273). Particulars: primary human bronchial epithelial cells with fibroblasts. The procedure: BSK_BF4T is a cell-based, multiplexed-readout assay that uses bronchial epithelial cells and dermal fibroblasts, a human vascular primary cell, with measurements taken at 24 hours after chemical dosing in a microplate: 96-well plate.BSK_BF4T_PAI1 is an assay component measured in the BSK_BF4T assay. It measures PAI-1 antibody related to regulation of gene expression using ELISA technology.Data from the assay component BSK_BF4T_PAI1 was analyzed at the endpoint, BSK_BF4T_PAI1, in the positive analysis fitting direction relative to DMSO as the negative control and baseline of activity. Using a type of binding reporter, gain or loss-of-signal activity can be used to understand protein changes. To generalize the intended target to other relatable targets, this assay endpoint is annotated to the 'cytokine' intended target family, where the subfamily is 'plasmogen activator inhibitor'.
The levels of cell surface (or secreted, indicated by the prefix "s") biomarker endpoints were measured by ELISA. Overt cytotoxicity to cells in confluent adherent cultures (all systems other than the BT system) was assessed by measuring total protein levels using sulforhodamine B (SRB) staining in parallel cultures at the time of biomarker measurements, indicated as SRB endpoints. For proliferation assays for adherent cell types, individual cell types are cultured at sub-confluence and relative cell numbers quantified by SRB staining at time points optimized for each system (48 h: 3C and CASM3C systems; 72 h: BT and HDF3CGF systems; 96 h: SAg system). SRB was performed by staining cells with 0.1% SRB after fixation with 10% TCA and reading wells at 560 nm.Viability and proliferation of PBMC (T cells) was quantified by Alamar Blue reduction for the SAg and BT systems. For PBMC viability (referred to as PBMC Cytotoxicity within the assay endpoint names), cells were plated (75,000/well in a 96-well plate) and then chemical samples added for 1 h before addition of activators, SEB and TSST-1 (20 ng/mL final concentration each). Cells were incubated for 90 h. Then, Alamar Blue (20 uL/well) (Invitrogen, Cat DAL1100) was added for 6 h, and the plates were read with a fluorescence microplate reader at 546/580 nm (excitation/emission). For PBMC proliferation, cells were plated and activated as above but incubated for only 16 h prior to addition of Alamar Blue. Plates were read after 6 h.
In the case of `O=P(O)(O)CCC(F)(F)C(F)(F)C(F)(F)C(F)(F)C(F)(F)C(F)(F)C(F)(F)C(F)(F)F`, the result was inactive.

Regarding `O=C(O)C(F)(F)OC(F)(F)C(F)(F)OC(F)(F)C(F)(F)OC(F)(F)C(F)(F)C(F)(F)C(F)(F)F`, the concentration at half-maximal activity (AC50) (commonly the midpoint of the concentration-response curve, whichever way the signal moves) is 19.1 µM (active) and 16.2 µM (active). Still for that read-out and setting: then `O=C(CC(=O)C(F)(F)C(F)(F)C(F)(F)F)c1cccs1`, with 16.9 µM (active) and 15.5 µM (active). In the case of `O=C(O)CCC(F)(F)C(F)(F)C(F)(F)C(F)(F)C(F)(F)F`, the outcome was inactive.

In the case of `O=P(O)(O)CCC(F)(F)C(F)(F)C(F)(F)C(F)(F)C(F)(F)C(F)(F)F`, the outcome was inactive. Regarding `CN(CCO)S(=O)(=O)C(F)(F)C(F)(F)C(F)(F)C(F)(F)C(F)(F)C(F)(F)C(F)(F)C(F)(F)F`, the result was inactive. The same measure, in the same setting: then `CN(Cc1cnc2nc(N)nc(N)c2n1)c1ccc(C(=O)N[C@@H](CCC(=O)O)C(=O)O)cc1`, with “inactive”.

`O=C(O)CCC(F)(F)C(F)(F)C(F)(F)C(F)(F)C(F)(F)C(F)(F)F`: the outcome was inactive. Still for that read-out and setting: to `C=CC(=O)OCCC(F)(F)C(F)(F)C(F)(F)C(F)(F)C(F)(F)C(F)(F)C(F)(F)C(F)(F)F` belongs “inactive”; to `O=S(=O)(O)C(F)(F)C(F)(F)C(F)(F)C(F)(F)C(F)(F)C(F)(F)C(F)(F)C(F)(F)C(F)(F)C(F)(F)F`, “inactive”; to `OCC(F)(F)C(F)(F)C(F)(F)C(F)(F)C(F)(F)C(F)(F)C(F)(F)C(F)(F)C(F)(F)C(F)(F)C(F)(F)F`, “inactive”.

The record behind these values is PubChem BioAssay (EPA / NIEHS).
